Data: PubChem BioAssay (NCI)
About 83,000 compounds went through this panel and 20% of them were active in at least one assay; those are over-represented in the sample as a whole.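 Method: cells in 96-well plates; compound added at one concentration; 48 h incubation; percent growth measured; values under 10 scored active.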 Activity calls are given as the source filed them.

Legend:
Test in all cases: NCI-60 one-dose screen, 48 h (100 = growth as untreated, 0 = no growth, -100 = all killed)
Conditions in all cases: 10 µM unless noted
NCI-H23 lung = tested on: NCI-H23 lung
NCI-H226 lung = tested on: NCI-H226 lung
NCI-H322M lung = tested on: NCI-H322M lung
HOP-62 NSCLC = tested on: HOP-62 NSCLC
NCI-H460 lung = tested on: NCI-H460 lung
786-0 renal = tested on: 786-0 renal
MDA-MB-231 breast = tested on: MDA-MB-231 breast
SF-268 CNS = tested on: SF-268 CNS
SF-539 CNS = tested on: SF-539 CNS
U251 CNS = tested on: U251 CNS
UACC-62 melanoma = tested on: UACC-62 melanoma
SK-MEL-28 melanoma = tested on: SK-MEL-28 melanoma
SN12C renal = tested on: SN12C renal
UO-31 renal = tested on: UO-31 renal
OVCAR-8 ovarian = tested on: OVCAR-8 ovarian
OVCAR-3 ovarian = tested on: OVCAR-3 ovarian
MDA-MB-435 melanoma = tested on: MDA-MB-435 melanoma
SW-620 colon = tested on: SW-620 colon
MCF7 breast = tested on: MCF7 breast
KM12 colon = tested on: KM12 colon

Measured: growth

CC[CH2][Pb]([CH2]CC)([CH2]CC)[O]C(=O)C(F)(F)F
active: NCI-H23 lung -46.4% | NCI-H226 lung -61.6% | NCI-H322M lung -98.3% | HOP-62 NSCLC -84.3% | NCI-H460 lung -71.6% | 786-0 renal -98.6% | MDA-MB-231 breast -50.3% | SF-268 CNS -82.3% | SF-539 CNS -99.2% | U251 CNS -87.4% | UACC-62 melanoma -83.2% | SK-MEL-28 melanoma -97.2% | SN12C renal -79.3% | UO-31 renal -100% | OVCAR-8 ovarian -69.4% | OVCAR-3 ovarian -95.4% | MDA-MB-435 melanoma -97.1% | SW-620 colon -50.8% | MCF7 breast -79.7% | KM12 colon -88.2%

O=C(CI)Nc1ccc(Br)cc1
inactive: NCI-H23 lung 32% | NCI-H226 lung 69.7% | NCI-H322M lung 95.4% | NCI-H460 lung 95.3% | 786-0 renal 91.3% | MDA-MB-231 breast 44.2% | SF-268 CNS 75.8% | SF-539 CNS 95.8% | UACC-62 melanoma 79.2% | SK-MEL-28 melanoma 109% | SN12C renal 15.7% | OVCAR-8 ovarian 11.9% | MDA-MB-435 melanoma 52% | MCF7 breast 32.4% | KM12 colon 88.1%
active: HOP-62 NSCLC -62.7% | U251 CNS -18.8% | UO-31 renal -82.3% | OVCAR-3 ovarian -78.7% | SW-620 colon -86.7%

CCC(C)[C@H]1O[C@]2(C=C[C@@H]1C)C[C@@H]1C[C@@H](C/C=C(\C)[C@@H](OC3C[C@H](OC)C(O[C@H]4C[C@H](OC)[C@@H](O)[C@H](C)O4)[C@H](C)O3)[C@@H](C)/C=C/C=C3\CO[C@@H]4[C@H](O)C(C)=C[C@@H](C(=O)O1)[C@]34O)O2 (stereo not given in full)
active: NCI-H23 lung 5.82% | NCI-H226 lung -15.6% | HOP-62 NSCLC -6% | NCI-H460 lung -34.5% | 786-0 renal 0.269% | MDA-MB-231 breast -58.2% | SF-268 CNS 1.66% | SF-539 CNS -71.6% | U251 CNS -16% | UACC-62 melanoma -35% | SK-MEL-28 melanoma -82.4% | SN12C renal 1.84% | OVCAR-3 ovarian -72.3% | MDA-MB-435 melanoma -31.6% | SW-620 colon -72% | KM12 colon -12.3%
inactive: NCI-H322M lung 25.7% | UO-31 renal 10.1% | OVCAR-8 ovarian 12.5% | MCF7 breast 10.4%

O=C(CCl)NCNC(=O)CCl
inactive: NCI-H23 lung 97.8% | NCI-H226 lung 112% | NCI-H322M lung 100% | HOP-62 NSCLC 97.2% | NCI-H460 lung 103% | 786-0 renal 107% | MDA-MB-231 breast 99.7% | SF-268 CNS 98.1% | SF-539 CNS 101% | U251 CNS 87.9% | UACC-62 melanoma 82% | SK-MEL-28 melanoma 93.7% | SN12C renal 97.7% | UO-31 renal 93.5% | OVCAR-8 ovarian 92.4% | OVCAR-3 ovarian 105% | MDA-MB-435 melanoma 93.9% | SW-620 colon 100% | MCF7 breast 85.1% | KM12 colon 104%

C=CCN1C(=O)C(CC)(CCC(C)C)C(=O)NC1=S (stereo not given)
inactive: NCI-H23 lung 105% | NCI-H226 lung 104% | NCI-H322M lung 106% | HOP-62 NSCLC 113% | NCI-H460 lung 105% | 786-0 renal 97.7% | MDA-MB-231 breast 108% | SF-268 CNS 109% | SF-539 CNS 111% | U251 CNS 97.3% | UACC-62 melanoma 92.2% | SK-MEL-28 melanoma 104% | SN12C renal 101% | UO-31 renal 86.4% | OVCAR-8 ovarian 99.4% | OVCAR-3 ovarian 113% | MDA-MB-435 melanoma 101% | SW-620 colon 104% | MCF7 breast 107% | KM12 colon 108%

CC(/C=N/N=C(N)N)=N\N=C(N)N
inactive: NCI-H23 lung 68.9% | NCI-H226 lung 95.8% | NCI-H322M lung 10% | HOP-62 NSCLC 64.2% | NCI-H460 lung 82.7% | 786-0 renal 55.6% | MDA-MB-231 breast 80.2% | SF-268 CNS 50.3% | SF-539 CNS 51.9% | U251 CNS 77.8% | UACC-62 melanoma 86.7% | SK-MEL-28 melanoma 87.1% | SN12C renal 74.2% | UO-31 renal 46.9% | OVCAR-8 ovarian 58.4% | OVCAR-3 ovarian 57.7% | MDA-MB-435 melanoma 89.2% | SW-620 colon 70.6% | MCF7 breast 76.8% | KM12 colon 40.9%

COC(=O)C1CC2c3ccccc3C1c1ccccc12 (stereo not given)
inactive: NCI-H23 lung 111% | NCI-H226 lung 92.3% | NCI-H322M lung 98.8% | HOP-62 NSCLC 91.3% | NCI-H460 lung 104% | 786-0 renal 104% | MDA-MB-231 breast 122% | SF-268 CNS 107% | SF-539 CNS 101% | U251 CNS 101% | UACC-62 melanoma 103% | SK-MEL-28 melanoma 109% | SN12C renal 97.7% | UO-31 renal 83.6% | OVCAR-8 ovarian 101% | OVCAR-3 ovarian 115% | MDA-MB-435 melanoma 107% | SW-620 colon 106% | MCF7 breast 96.5% | KM12 colon 113%
